Several values for one entry are separate records, joined by “and”; a condition that tells them apart may be missing. Equal values may be shown once. The source holds several records for some structures; these can differ, active in one and inactive in another. Activity calls are given as the source filed them. The calls were made as follows: active = hit-call score of the fitted dose curve at least 0.9, where 1 is the maximum; inactive = score below 0.9.

Read-out in the assay: Tissue Factor, F3 (gene 2152)
The assay can be described thus: BSK_LPS_TissueFactor: BioMAP Diversity Plus: LPS Assay for Tissue Factor Biomarker Activity (AID 2283084). To be noted: primary human HUVEC with PBMC; actives raise or lower the signal. As to the method: BSK_LPS is a cell-based, multiplexed-readout assay that uses umbilical vein endothelium and peripheral blood mononuclear cells, a human vascular primary cell co-culture, with measurements taken at 24 hours after chemical dosing in a 96-well plate.BSK_LPS_TissueFactor is an assay component measured in the BSK_LPS assay. It measures CD142 Tissue Factor antibody related to regulation of gene expression using ELISA technology.Data from the assay component BSK_LPS_TissueFactor was analyzed into 1 assay endpoint. This assay endpoint, BSK_LPS_TissueFactor, was analyzed with bidirectional fitting relative to DMSO as the negative control and baseline of activity. Using a type of binding reporter, gain or loss-of-signal activity can be used to understand changes in the signaling as they relate to the gene F3. Furthermore, this assay endpoint can be referred to as a primary readout, because this assay has produced multiple assay endpoints where this one serves a signaling function. To generalize the intended target to other relatable targets, this assay endpoint is annotated to the cytokine intended target family, where the subfamily is coagulation factor.
The levels of cell surface (or secreted, indicated by the prefix "s") biomarker endpoints were measured by ELISA. Overt cytotoxicity to cells in confluent adherent cultures (all systems other than the BT system) was assessed by measuring total protein levels using sulforhodamine B (SRB) staining in parallel cultures at the time of biomarker measurements, indicated as SRB endpoints. For proliferation assays for adherent cell types, individual cell types are cultured at sub-confluence and relative cell numbers quantified by SRB staining at time points optimized for each system (48 h: 3C and CASM3C systems; 72 h: BT and HDF3CGF systems; 96 h: SAg system). SRB was performed by staining cells with 0.1% SRB after fixation with 10% TCA and reading wells at 560 nm.Viability and proliferation of PBMC (T cells) was quantified by Alamar Blue reduction for the SAg and BT systems. For PBMC viability (referred to as PBMC Cytotoxicity within the assay endpoint names), cells were plated (75,000/well in a 96-well plate) and then chemical samples added for 1 h before addition of activators, SEB and TSST-1 (20 ng/mL final concentration each). Cells were incubated for 90 h. Then, Alamar Blue (20 uL/well) (Invitrogen, Cat DAL1100) was added for 6 h, and the plates were read with a fluorescence microplate reader at 546/580 nm (excitation/emission). For PBMC proliferation, cells were plated and activated as above but incubated for only 16 h prior to addition of Alamar Blue. Plates were read after 6 h.
With `CC(=O)c1ccc(C)cc1`, the outcome was inactive. On to `CC/C(=C(\c1ccccc1)c1ccc(OCCN(C)C)cc1)c1ccccc1`, for which the AC50 is 29.1 µM (active) and 20 µM (active). Turning to `OCCN1CCOCC1`, the outcome was inactive. `C=C(C)C(N)=O`: the outcome was inactive. Consider `CCOC(=O)CCCCCCCCC(=O)OCC`, for which the result was inactive. On the same count and under the same terms, with `O=S(=O)(O)C(F)(F)C(F)(F)OC(F)(F)C(F)(F)F` the entry was “inactive”; with `CCCCCCCCCC(=O)OCC`, “inactive”. The same measure, in the same setting: with `CC(C)(CO)CO` the entry was “inactive”; with `CC1(C)[C@H](C=C(Cl)Cl)[C@H]1C(=O)OCc1cccc(Oc2ccccc2)c1`, “inactive”.

In the case of `CCCCCCCC1CCCC1=O` (stereo not given), the outcome was inactive.

For `COC(=O)c1ccc(C(=O)OC)cc1`, the outcome was inactive. As for `C=C(C)C(=O)OCCC(F)(F)C(F)(F)C(F)(F)C(F)(F)C(F)(F)C(F)(F)C(F)(F)C(F)(F)F`, the result was inactive. On the same count and under the same terms, for `CCCCN(CCO)CCO` the value was “inactive”; for `CCOC(=O)C=Cc1ccccc1`, “inactive”. Same read-out and setting: for `C=C(F)C(=O)OC(C(F)(F)F)C(F)(F)F` the value was “inactive”. With `c1ccc(OCCOc2ccccc2)cc1`, the outcome was inactive and the AC50 is 5.17 µM (active). In the case of `O=C(c1ccc(OCCN2CCCCC2)cc1)c1c(-c2ccc(O)cc2)sc2cc(O)ccc12`, the concentration at half-maximal activity (AC50) is 35.9 µM (active). For the compound `OCC(F)(OC(F)(F)C(F)(OC(F)(F)C(F)(F)C(F)(F)F)C(F)(F)F)C(F)(F)F` (stereo not given), the outcome was inactive.

Consider `c1ccc(Sc2ccccc2)cc1`, for which the AC50 was 37 µM (active). `CC(C)CCCC(C)(C)O`: the result was inactive. As for `CC(=O)CCC=C(C)CCC=C(C)C`, the result was inactive. On the same count and under the same terms, for `COc1ccccc1NC(=O)CC(C)=O` the value was “inactive”. On the same count and under the same terms, for `Nc1ccc(N)c([N+](=O)[O-])c1` the value was “inactive”; for `CC=CC(=O)C1=C(C)C=CCC1(C)C`, “inactive”; for `CCCCOCCOCCO`, “inactive”. Turning to `O=C(O)C(F)(F)OC(F)(F)C(F)(F)OC(F)(F)C(F)(F)C(F)(F)C(F)(F)F`, the outcome was inactive.

As to `C[C@]12CC[C@@H]3c4ccc(O)cc4CC[C@H]3[C@@H]1CC[C@@H]2O`, the outcome was inactive. As for `O=S1(=O)CC(Cl)(Cl)C(Cl)(Cl)C1`, the half-maximal activity concentration (AC50) is 0.538 µM (active). On to `CCCO[Si](OCCC)(OCCC)OCCC`, for which the result was inactive. The same measure, in the same setting: for `CC1=CC(C)C(C=O)C(C)C1` (stereo not given) (tested in a mixture with another compound) the value was “inactive”. On to `CC(=O)OCC=C(C)CCC=C(C)CCC=C(C)C`, for which the result was inactive. The same measure, in the same setting: for `CCn1cc(C(=O)O)c(=O)c2ccc(C)nc21` the value was “inactive”; for `CC(C)Cc1ccc(C(C)C(=O)O)cc1` (stereo not given), “inactive”; for `NC(=O)c1c(Cl)cccc1Cl`, “inactive”. With `c1ccc2c(c1)-c1ccc3ccc4cccc5cc-2c1c3c45`, the AC50 is 0.0082 µM (active). In the case of `O=C(O)C(F)(F)C(F)(F)C(F)(F)C(F)(F)C(F)(F)C(F)(F)C(F)(F)C(F)F`, the outcome was inactive. Turning to `CC(=O)OC(C)(C)C1CC=C(C)CC1` (stereo not given), the outcome was inactive. On the same count and under the same terms, for `CCCCCCCCCCCCS` the value was “inactive”. `C=CC(=O)OCC(CO)(COC(=O)C=C)COC(=O)C=C`: the AC50 was 0.576 µM (active).

Source of the values: PubChem BioAssay (EPA / NIEHS).
